The panel holds about 83,000 compounds, 20% with a hit somewhere; the sample as a whole holds those more often.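 Activity criterion: percent growth below 10, measured after cells in 96-well plates were exposed to a single compound concentration for 48 hours.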 Unmarked numbers belong to inactive results. Activity calls are given as the source filed them.

Some test systems named below: NCI-H23 lung; NCI-H226 lung; NCI-H322M lung; HOP-62 NSCLC; NCI-H460 lung; NCI-H522 lung; A549/ATCC NSCLC; 786-0 renal; COLO 205 colon; DU-145 prostate; K-562 leukemia; MALME-3M melanoma; MDA-MB-231 breast; RXF 393 renal; SF-268 CNS; SF-295 CNS; SF-539 CNS; UACC-257 melanoma; M14 melanoma; HOP-92 NSCLC.
What all share (experiment): NCI-60 one-dose screen, 48 h (100 = growth as untreated, 0 = no growth, -100 = all killed)
What all share (conditions): 10 µM unless noted

For `CCn1c2ccccc2c2cc(NC(=O)Nc3ccc([N+](=O)[O-])cc3C)ccc21`, the growth is 41.5% with NCI-H23 lung; 74.9% in the assay on NCI-H226 lung; 77.8% with NCI-H322M lung; 49.4% in the assay on HOP-62 NSCLC; 19.5% with NCI-H460 lung; 9.7% (active) in the assay on NCI-H522 lung. Also, the growth with A549/ATCC NSCLC is 31.5%; in the assay on 786-0 renal, 38.9%; with COLO 205 colon, 29.9%; in the assay with DU-145 prostate, 65.7%; with K-562 leukemia, 8.55% (active); with MALME-3M melanoma, 64.5%. Besides, the growth in the assay on MDA-MB-231 breast is 29.3%; in the assay with RXF 393 renal, -31.1% (active); with SF-268 CNS, 64.9%; in the assay with SF-295 CNS, 13.1%; in the assay with SF-539 CNS, 47%; in the assay on UACC-257 melanoma it was 20%. The growth in the assay with M14 melanoma is 32.6%.

Turning to `CSc1nc2c(c(=O)[nH]1)C(c1ccc(C)cc1)C=C(C(=O)O)N2` (stereo unspecified), the growth was 98.9% in the assay on NCI-H23 lung; 104% with NCI-H226 lung; 101% in the assay on NCI-H322M lung; 107% with HOP-62 NSCLC; 106% with NCI-H460 lung; 108% in the assay with NCI-H522 lung. The growth in the assay with A549/ATCC NSCLC was 106%; with 786-0 renal it was 104%; with COLO 205 colon, 126%; with DU-145 prostate, 123%; in the assay on K-562 leukemia, 110%; with MALME-3M melanoma it was 98.8%. For the same compound, the growth was 136% in the assay on MDA-MB-231 breast; 112% in the assay on RXF 393 renal; 115% with SF-268 CNS; 89.5% in the assay with SF-295 CNS; 106% in the assay with SF-539 CNS; 110% with UACC-257 melanoma. Also, in the assay with M14 melanoma, the growth is 99.8%.

As for `CC1CCC(C)N(C)C1` (stereo unspecified), the growth in the assay on NCI-H23 lung was 104%; in the assay on NCI-H226 lung it was 101%; in the assay with NCI-H322M lung, 100%; with HOP-62 NSCLC, 107%; in the assay with NCI-H460 lung, 109%; with NCI-H522 lung it was 104%. The growth is 103% in the assay on A549/ATCC NSCLC; 94.4% with 786-0 renal; 110% in the assay on COLO 205 colon; 122% in the assay on DU-145 prostate; 98.9% with K-562 leukemia; 101% with MALME-3M melanoma. The growth in the assay with MDA-MB-231 breast is 98.2%; in the assay on RXF 393 renal, 100%; with SF-268 CNS it was 108%; with SF-295 CNS it was 116%; with SF-539 CNS, 103%; in the assay with UACC-257 melanoma it was 105%. Besides, the growth with M14 melanoma is 96.8%.

Regarding `COc1ccc(-c2c(N)n[nH]c2-c2cc3c(c(OC)c2OC)OCO3)cc1`, the growth in the assay on NCI-H23 lung is 96.8%; with NCI-H226 lung, 99.9%; with NCI-H322M lung it was 100%; in the assay with HOP-62 NSCLC, 101%; in the assay with NCI-H460 lung it was 105%; in the assay with HOP-92 NSCLC, 87.2%. Moreover, the growth in the assay on A549/ATCC NSCLC is 97.1%; with 786-0 renal it was 105%; with COLO 205 colon it was 101%; in the assay on DU-145 prostate, 108%; in the assay on K-562 leukemia, 98.4%; in the assay with MALME-3M melanoma, 97.8%. The growth is 83.7% in the assay with MDA-MB-231 breast; 108% in the assay on RXF 393 renal; 99.1% in the assay with SF-268 CNS; 102% with SF-295 CNS; 93.1% with SF-539 CNS; 98.7% in the assay with UACC-257 melanoma. For the same compound, the growth with M14 melanoma was 101%.

Regarding `COc1ccc(C2C=C(c3ccc(Cl)cc3)N=C3SC=C(C)N32)c(Br)c1` (stereo unspecified), the growth with NCI-H23 lung is 50.1%; in the assay on NCI-H226 lung, 59.5%; in the assay with NCI-H322M lung it was 55.2%; with HOP-62 NSCLC, 30.5%; with NCI-H460 lung, 13.4%; in the assay with HOP-92 NSCLC it was 95.6%. Further, the growth is 36.9% in the assay with A549/ATCC NSCLC; 47.2% in the assay with 786-0 renal; 18.6% in the assay on COLO 205 colon; -31.5% (active) in the assay with DU-145 prostate; 5.84% (active) with K-562 leukemia; 43.6% in the assay on MALME-3M melanoma. Further, the growth was 58.2% in the assay with MDA-MB-231 breast; -7.69% (active) with RXF 393 renal; 43.4% in the assay on SF-268 CNS; 37.3% in the assay on SF-539 CNS; 39.4% in the assay with UACC-257 melanoma; 28.3% in the assay with M14 melanoma.

Turning to `CN(C)CCN1C(=O)c2ccc3c4c(ccc(c24)C1=O)C(=O)N(CCN=C=S)C3=O`, the growth is -61.7% (active) in the assay on NCI-H23 lung; -94.7% (active) in the assay with NCI-H226 lung; -94.1% (active) in the assay on NCI-H322M lung; -96.3% (active) with HOP-62 NSCLC; -43.5% (active) in the assay with NCI-H460 lung; -93.8% (active) with NCI-H522 lung. Also, the growth was -52.8% (active) with A549/ATCC NSCLC; -81.3% (active) with 786-0 renal; -87.9% (active) in the assay with COLO 205 colon; -97.1% (active) with DU-145 prostate; -29.7% (active) in the assay on K-562 leukemia; -63.7% (active) in the assay on MALME-3M melanoma. Further, the growth is -84.5% (active) in the assay with MDA-MB-231 breast; -98.5% (active) with RXF 393 renal; -89% (active) in the assay on SF-268 CNS; -71.7% (active) in the assay on SF-295 CNS; -81.7% (active) with SF-539 CNS; -95.3% (active) with UACC-257 melanoma. The growth with M14 melanoma was -77.5% (active).

Turning to `N=C(N)c1ccc(-c2ccc(-c3ccc4ccccc4c3)s2)cc1`, the growth in the assay on NCI-H23 lung is 88.7%; in the assay with NCI-H226 lung, 96.7%; with NCI-H322M lung, 97%; with HOP-62 NSCLC, 97.6%; in the assay with NCI-H460 lung, 99.7%; with NCI-H522 lung, 104%. The growth is 71.5% with A549/ATCC NSCLC; 95% with 786-0 renal; 97.9% in the assay with COLO 205 colon; 99.6% in the assay with DU-145 prostate; 1.51% (active) in the assay with K-562 leukemia; 105% with MALME-3M melanoma. Moreover, the growth with MDA-MB-231 breast is 95.4%; with RXF 393 renal, 61.6%; in the assay with SF-268 CNS, 94.7%; with SF-295 CNS, 102%; with SF-539 CNS, 97%; in the assay with UACC-257 melanoma it was 106%. In the assay on M14 melanoma, the growth is 99.6%.

For `Clc1ccccc1-c1nc2ccccc2[nH]1`, the growth is 90% in the assay on NCI-H23 lung; 120% with NCI-H226 lung; 152% in the assay with NCI-H322M lung; 92% in the assay on HOP-62 NSCLC; 104% in the assay on NCI-H460 lung; 92.4% in the assay on HOP-92 NSCLC. The growth in the assay with A549/ATCC NSCLC is 105%; in the assay with 786-0 renal, 46.3%; with COLO 205 colon it was 112%; with DU-145 prostate, 110%; in the assay with K-562 leukemia, 89.6%; in the assay with MALME-3M melanoma, 101%. For the same compound, the growth is 102% in the assay on MDA-MB-231 breast; 99.9% in the assay on RXF 393 renal; 102% in the assay with SF-268 CNS; 96% in the assay on SF-295 CNS; 94.6% in the assay with SF-539 CNS; 113% in the assay on UACC-257 melanoma. The growth in the assay on M14 melanoma was 85.8%.

These data come from PubChem BioAssay (NCI).
